Experimental data taken from PubChem BioAssay (NCI).
The panel holds about 83,000 compounds, 20% with a hit somewhere; the sample as a whole holds those more often.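 Treatment: one concentration, 48 hours, 96-well format. Scoring: percent growth, with anything below 10 considered active.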 A number with no mark means an inactive call. Active and inactive are the calls of the source.

These molecules were tested on NCI-H460 lung (assay: NCI-60 one-dose screen, 48 h (100 = growth as untreated, 0 = no growth, -100 = all killed)). Settings: 10 µM unless noted.
Experimental: Growth inhibition of the NCI-H460 human Non-Small Cell Lung tumor cell line is measured as a screen for anti-cancer activity. Cells are grown in 96 well plates and exposed to the test compound for 48 hours. Compounds are tested at a single concentration, which is 10^-5 M for most compounds. The reported endpoint is percent growth (GI% or GIPRCNT), where numbers from 0 - 100% represent growth inhibition, and numbers from -100% - 0 represent cell death. For example, a value of 40 represents 60% growth inhibition. A value of 0 means no net growth occurred over the course of the experiment. A value of -40 indicates 40% of cells at the beginning of the experiment died by the end of the experiment. A value of -100 means all cells are dead at the end of the experiment.
NCI-60 Human Tumor Cell Lines Screen was performed using the standard one-dose NCI protocol, which is described in more detail at https://dtp.cancer.gov/discovery_development/nci-60/default.htm.
Compounds with GIPRCNT values below 10 were considered active. Activity score was based on GIPRCNT using the following formula: […]
Score is 0 for GIPRCNT values of 100 or above, 50 for GIPRCNT values of 0, and 100 for GIPRCNT values of -100.

Question: `COc1ccc(CNS(=O)(=O)/N=C2\NC(=O)NC2=C(Cl)Cl)cc1` was tested. Which growth did it give?
Answer: 19%

Question: Which growth does the source give for `O=C1c2c(c3c4cccnc4[nH]c3c3ccc4ccccc4c23)C(=O)N1CCO` here?
Answer: 17.6%

Question: For `COc1cc(OC)c(S(=O)(=O)NNC(=O)c2ccncc2)cc1C(=O)/C=C/c1ccc(C)cc1`, which growth is on record?
Answer: 63.4%

Question: `CC(=O)Oc1ccccc1C(=O)Nc1ccc(C(=O)/C=C/c2cccs2)cc1` was tested. Which growth did it give?
Answer: 116%

Question: With `CCN(CC)c1ccc(C=O)c(OCc2cn(CC(=O)Nc3ccc(Cl)cc3)nn2)c1` as the molecule, how does the growth read?
Answer: 52%

Question: Which growth does the source give for `O=C1NC(=C(Cl)Cl)/C(=N/S(=O)(=O)N2CCCCC2CC2(C(F)(F)F)N=N2)N1` (stereo not given) here?
Answer: 84.6%

Question: `COC(=O)C(C)NS(=O)(=O)/N=C1\NC(=O)NC1=C(Cl)Cl` (stereo not given) was tested. Which growth did it give?
Answer: 113%

Question: `COc1ccc(C(=O)c2cc(C(=O)/C=C/c3c(Cl)cccc3Cl)c3cc(C)ccn23)cc1` was tested. Which growth did it give?
Answer: 100%

Question: How did the growth turn out when `O=C(CCCN1C(=O)/C(=C/c2ccccc2F)SC1=S)N1CCOCC1` was run?
Answer: 97.8%

Question: For `NC(=O)c1c(NC(=O)c2ccc(C3CCCCC3)cc2)sc2c1CCC(=O)C2`, which growth is on record?
Answer: 15.8%

Question: For `Nc1cc(-c2c[nH]c3ccccc23)nc2cc(-c3c[nH]c4ccccc34)nn12`, which growth is on record?
Answer: 4.94% (active)

Question: `Clc1ccc2c(OCCCN3CCOCC3)c3oc4ccccc4c3nc2c1` was tested. Which growth did it give?
Answer: 10.5%

Question: With `CN(C)S(=O)(=O)c1oc(-c2ccccc2)nc1C#N` as the molecule, how does the growth read?
Answer: 109%

Question: Which growth does the source give for `COc1ccc2[nH]cc(-c3cc(N)n4nc(-c5c[nH]c6ccc(OC)cc56)cc4n3)c2c1` here?
Answer: -84.6% (active)

Question: For `CC(=NNc1ncnc2ccccc12)c1ccc(S(C)(=O)=O)cc1`, which growth is on record?
Answer: 108%

Question: Which growth does the source give for `N#Cc1nc(-c2ccccc2)oc1N1CC[C@@H](CO)C1` here?
Answer: 99.7%

Question: With `Nc1cc(-c2c[nH]c3ccc(Cl)cc23)nc2cc(-c3c[nH]c4ccc(Cl)cc34)nn12` as the molecule, how does the growth read?
Answer: 12.1%

Question: `CS(=O)(=O)c1ccc(-n2cc(/C=C/C(=O)c3ccc(NC(=O)CO[N+](=O)[O-])cc3)c(-c3ccc(Cl)cc3)n2)cc1` was tested. Which growth did it give?
Answer: 106%

Question: For `N#Cc1nc(-c2ccccc2)oc1N1CCC(CO)C1` (stereo not given), which growth is on record?
Answer: 103%

Question: `O=C(CSc1nc2sc3c(c2c(=O)n1-c1ccc(Cl)cc1)CCCC3)N/N=C/c1ccc(F)cc1` was tested. Which growth did it give?
Answer: 81.4%

Question: Which growth does the source give for `N#Cc1c(-c2ccc(Cl)cc2)nc(SCc2ccc(F)cc2)nc1N1CCNCC1` here?
Answer: -70.2% (active)

Question: For `Cc1cccc(/C=C/c2nn3c(-c4ccco4)nnc3s2)c1`, which growth is on record?
Answer: 102%

Question: Which growth does the source give for `COc1cc(/C=C/C(=O)c2ccc(Cl)cc2)ccc1Oc1nc(NCCO)nc(N2CCOCC2)n1` here?
Answer: 106%

Question: How did the growth turn out when `COC(=O)C(Cc1ccccc1)NS(=O)(=O)/N=C1\NC(=O)NC1=C(Cl)Cl` (stereo not given) was run?
Answer: 97.6%

Question: How did the growth turn out when `CCOC(=O)c1sc(NCC(=O)Nc2cccc([N+](=O)[O-])c2)c(C(=O)OCC)c1C` was run?
Answer: 2.96% (active)

Question: For `C[C@@H](Nc1c(C#N)cnc2ccc(-c3cnc(N)nc3)cc12)c1ccccc1`, which growth is on record?
Answer: 13.3%

Question: Which growth does the source give for `Cc1sc2c(c1C)c(=O)nc1c(-c3nc(-c4ccc(F)cc4)no3)n[nH]n12` here?
Answer: 107%

Question: With `Cc1sc2nc(NCc3ccccc3Cl)[nH]c(=O)c2c1C` as the molecule, how does the growth read?
Answer: 50.4%

Question: For `C[C@@H]1CN(c2ccc3ncc(C#Cc4cncc(C(=O)Nc5ccc(CN6CCN(C)CC6)c(C(F)(F)F)c5)c4)n3n2)C[C@H](C)O1`, which growth is on record?
Answer: -77.7% (active)

Question: How did the growth turn out when `Nc1c(C(=O)Nc2ccc(Cl)cc2)sc2nc(-c3cnccn3)cc(-c3cccs3)c12` was run?
Answer: 63.1%

Question: Which growth does the source give for `C#Cc1nc(C2=C(C)C(OC(C)=O)/C(=N/OC(C)=O)C2)cs1` (stereo not given) here?
Answer: 36.1%

Question: `O=C1[C@H]2Cc3c([nH]c4ccccc34)[C@@H](c3ccc(Br)cc3)N2C(=O)CN1C1CCN(Cc2ccccc2)CC1` was tested. Which growth did it give?
Answer: 30%

Question: With `N[C@@H](Cc1cn(-c2c3ccccc3nc3ccccc23)nn1)C(=O)O` as the molecule, how does the growth read?
Answer: 111%

Question: For `NS(=O)(=O)c1cccc(Nc2nc(SCC(=O)c3ccc(Cl)cc3)nc3ccccc23)c1`, which growth is on record?
Answer: 48.4%

Question: `COc1cc(/C=C/C(=O)c2ccccc2)ccc1Oc1nc(NCCO)nc(N2CCOCC2)n1` was tested. Which growth did it give?
Answer: 110%

Question: How did the growth turn out when `Cc1cccc2sc(/N=C(\N)C(Br)Br)nc12` was run?
Answer: 1.4% (active)

Question: For `Nc1nc(N)c2c(n1)NC(c1ccc(C(F)(F)F)cc1)CC(c1ccc(Nc3nc(NCCO)nc(Nc4ccc(Cl)cc4)n3)cc1)=N2` (stereo not given), which growth is on record?
Answer: -69% (active)

Question: `CCOc1ccc([C@H]2C(C(=O)c3ccc(Cl)cc3)C3(N[C@@H]2c2ccccc2)C(=O)Nc2ccc(Br)cc23)cc1` (stereo not given in full) was tested. Which growth did it give?
Answer: 2.83% (active)

Question: How did the growth turn out when `COc1ccc(COc2ccc(/C=C3/C(=O)Nc4cc(Cl)ccc43)cc2)cc1` was run?
Answer: 98.2%

Question: For `CS(=O)(=O)Nc1ccc(-c2nn(-c3ccc(S(C)(=O)=O)cc3)cc2/C=C/C(=O)c2ccc(NC(=O)CO[N+](=O)[O-])cc2)cc1`, which growth is on record?
Answer: 110%
